The nature of experiment [1]: NCI Yeast Anticancer Drug Screen. Data for the rad50 strain (AID 155).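 Further: 0% = growth of vehicle-only cultures of the same strain.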 The note with it: S. cerevisiae rad50 strain growth inhibition, stronger effect = higher value. In short, it runs like this:
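A DNA repair-deficient yeast mutant serves as the test organism; compound-induced growth inhibition is calculated against vehicle-treated cells.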

The nature of experiment [2]: NCI Yeast Anticancer Drug Screen. Data for the mec2-1 strain (AID 157). The following applies: S. cerevisiae mec2-1 strain, stronger effect = higher value. The procedure, abridged: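 Using mec2-1 yeast: add compound, measure growth, express inhibition versus vehicle-treated cultures.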
Experiment [3] in a line: NCI Yeast Anticancer Drug Screen. Data for the sgs1 mgt1 strain (AID 161).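 Further: 0% = growth of cultures given vehicle only.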 The following applies: S. cerevisiae sgs1 mgt1 strain, stronger effect = higher value. The procedure, abridged:
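This yeast growth screen uses a strain with defined DNA-repair lesions; compound-treated growth is compared with vehicle-treated growth.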

Experiment [4] is described as follows: NCI Yeast Anticancer Drug Screen. Data for the cln2 rad14 strain (AID 165).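 Further: 0% = growth equal to vehicle treated cultures.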 The following applies: S. cerevisiae cln2 rad14 strain, stronger effect = higher value. The procedure, abridged:
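Yeast strain cln2 rad14, bearing defects in cell cycle control and DNA repair, serves as the test system; values reflect growth inhibition compared with vehicle.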

A short description of experiment [5]: NCI Yeast Anticancer Drug Screen. Data for the bub3 strain (AID 167). The following applies: S. cerevisiae bub3 mutant strain, stronger effect = higher value. The procedure, abridged: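 Inhibition values come from growth of compound-treated mutant yeast normalised to vehicle-treated controls.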
A short description of experiment [6]: NCI Yeast Anticancer Drug Screen. Data for the mlh1 rad18 strain (AID 175). The following applies: S. cerevisiae mlh1 rad18 strain growth inhibition, stronger effect = higher value. The procedure, abridged:
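Steps: expose repair-defective yeast to compound; measure growth; express inhibition against vehicle-treated controls.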

Where [7] appears, read: at 5.0 µM (retest, dose inferred, filed as 0.5).
The mark [8] stands for this setting: at 50.0 µM (retest, dose inferred, filed as 5.0).

This is part of a sample that, as a whole, favours compounds with a hit. Of some 79,000 tested, about 15% had one in any assay. Values without a mark were called inactive. Calls of active or inactive are those of the source. No stated cut-off is given here; in the data, active means growth inhibition above about 70%; inactive means the rest.

On to `COC(=O)/C=C(\Cl)C(=O)OC`, for which the growth inhibition in experiment [1] (setting [7]) is 8%; in experiment [1] (setting [8]), 84% (active); in experiment [1] (at 50.0 µM), 99.3% (active); in experiment [2] (setting [7]) it was 16%; in experiment [2] (setting [8]) it was 99% (active); in experiment [2] (at 50.0 µM), 99.7% (active). The growth inhibition was 5% in experiment [3] (setting [7]); 98% (active) in experiment [3] (setting [8]); 99.5% (active) in experiment [3] (at 50.0 µM); 19% in experiment [4] (setting [7]); 99% (active) in experiment [4] (setting [8]); 97.5% (active) in experiment [4] (at 50.0 µM). The growth inhibition was 19% in experiment [5] (setting [7]); 97% (active) in experiment [5] (setting [8]); 99.5% (active) in experiment [5] (at 50.0 µM); 7% in experiment [6] (setting [7]); 98% (active) in experiment [6] (setting [8]); 99.2% (active) in experiment [6] (at 50.0 µM).
Turning to `CC(C)NCC=C=Nc1ccccc1`, the growth inhibition in experiment [1] (setting [7]) was -11%; in experiment [1] (setting [8]) it was -32%; in experiment [1] (at 50.0 µM) it was 45.8%; in experiment [2] (setting [7]), -30%; in experiment [2] (setting [8]), -25%; in experiment [2] (at 50.0 µM) it was 9.45%. Besides, the growth inhibition is -8% in experiment [3] (setting [7]); -21% in experiment [3] (setting [8]); 43.4% in experiment [3] (at 50.0 µM); -2% in experiment [4] (setting [7]); -28% in experiment [4] (setting [8]); 40.5% in experiment [4] (at 50.0 µM). Moreover, the growth inhibition in experiment [5] (setting [7]) was -26%; in experiment [5] (setting [8]), -82%; in experiment [5] (at 50.0 µM), -5.5%; in experiment [6] (setting [7]) it was -9%; in experiment [6] (setting [8]), -29%; in experiment [6] (at 50.0 µM), 24.2%.
As to `O=C1c2cccc3cc4ccccc4c(c23)C(=O)N1CCCNCCNCCCN1C(=O)c2cccc3cc4ccccc4c(c23)C1=O`, the growth inhibition in experiment [1] (setting [7]) was 94% (active); in experiment [1] (setting [8]) it was 98% (active); in experiment [1] (at 50.0 µM) it was 90.1% (active); in experiment [2] (setting [7]), 96% (active); in experiment [2] (setting [8]) it was 98% (active); in experiment [2] (at 50.0 µM) it was 85.2% (active). The growth inhibition in experiment [3] (setting [7]) is 96% (active); in experiment [3] (setting [8]), 98% (active); in experiment [3] (at 50.0 µM) it was 86.5% (active); in experiment [4] (setting [7]), 83% (active); in experiment [4] (setting [8]) it was 98% (active); in experiment [4] (at 50.0 µM) it was 88% (active). The growth inhibition in experiment [5] (setting [7]) was 98% (active); in experiment [5] (setting [8]) it was 98% (active); in experiment [5] (at 50.0 µM) it was 87.8% (active); in experiment [6] (setting [7]), 94% (active); in experiment [6] (setting [8]), 97% (active); in experiment [6] (at 50.0 µM), 91% (active).
For `Oc1ccc2cc(Br)ccc2c1`, the growth inhibition is 8% in experiment [1] (setting [7]); 98% (active) in experiment [1] (setting [8]); 54.1% in experiment [1] (at 50.0 µM); 0% in experiment [2] (setting [7]); 99% (active) in experiment [2] (setting [8]); 99% (active) in experiment [2] (at 50.0 µM). For the same compound, the growth inhibition was 2% in experiment [3] (setting [7]); 97% (active) in experiment [3] (setting [8]); 45.1% in experiment [3] (at 50.0 µM); -2% in experiment [4] (setting [7]); 98% (active) in experiment [4] (setting [8]); 56.4% in experiment [4] (at 50.0 µM). Besides, the growth inhibition is 4% in experiment [5] (setting [7]); 99% (active) in experiment [5] (setting [8]); 99% (active) in experiment [5] (at 50.0 µM); 3% in experiment [6] (setting [7]); 99% (active) in experiment [6] (setting [8]); 98.8% (active) in experiment [6] (at 50.0 µM).
As for `C[n+]1c(-c2cccc(OCCCCCCCCCCOc3cccc(-c4c5cc(N)ccc5c5ccc(N)cc5[n+]4C)c3)c2)c2cc(N)ccc2c2ccc(N)cc21`, the growth inhibition in experiment [1] (setting [7]) is 99% (active); in experiment [1] (setting [8]), 81% (active); in experiment [1] (at 50.0 µM) it was 79.4% (active); in experiment [2] (setting [7]), 99% (active); in experiment [2] (setting [8]) it was 84% (active); in experiment [2] (at 50.0 µM), 84.4% (active). Besides, the growth inhibition in experiment [3] (setting [7]) is 99% (active); in experiment [3] (setting [8]) it was 85% (active); in experiment [3] (at 50.0 µM) it was 87.9% (active); in experiment [4] (setting [7]), 99% (active); in experiment [4] (setting [8]) it was 86% (active); in experiment [4] (at 50.0 µM), 88% (active). Moreover, the growth inhibition is 99% (active) in experiment [5] (setting [7]); 80% (active) in experiment [5] (setting [8]); 84.2% (active) in experiment [5] (at 50.0 µM); 97% (active) in experiment [6] (setting [7]); 68% in experiment [6] (setting [8]); 87.7% (active) in experiment [6] (at 50.0 µM).
For the compound `O=C1OC2(c3ccccc31)c1cc(I)c(O)c(I)c1Oc1c2cc(I)c(O)c1I`, the growth inhibition in experiment [1] (setting [7]) was 32%; in experiment [1] (setting [8]), 99% (active); in experiment [1] (at 50.0 µM), 98.5% (active); in experiment [2] (setting [7]), 61%; in experiment [2] (setting [8]) it was 99% (active); in experiment [2] (at 50.0 µM), 99.3% (active). In addition, the growth inhibition in experiment [3] (setting [7]) is 21%; in experiment [3] (setting [8]), 56%; in experiment [3] (at 50.0 µM) it was 99.6% (active); in experiment [4] (setting [7]) it was 15%; in experiment [4] (setting [8]), 98% (active); in experiment [4] (at 50.0 µM), 98.8% (active). Besides, the growth inhibition in experiment [5] (setting [7]) is 15%; in experiment [5] (setting [8]) it was 99% (active); in experiment [5] (at 50.0 µM) it was 99.2% (active); in experiment [6] (setting [7]), 62%; in experiment [6] (setting [8]), 99% (active); in experiment [6] (at 50.0 µM), 98.7% (active).
Turning to `Clc1ccc(C2=CCCc3ccccc32)cc1`, the growth inhibition is -3% in experiment [1] (setting [7]); 1% in experiment [1] (setting [8]); 91.1% (active) in experiment [1] (at 50.0 µM); 6% in experiment [2] (setting [7]); -4% in experiment [2] (setting [8]); 96.2% (active) in experiment [2] (at 50.0 µM). Further, the growth inhibition in experiment [3] (setting [7]) is -14%; in experiment [3] (setting [8]) it was 7%; in experiment [3] (at 50.0 µM) it was 95.8% (active); in experiment [4] (setting [7]), 5%; in experiment [4] (setting [8]) it was -19%; in experiment [4] (at 50.0 µM) it was 95.7% (active). Also, the growth inhibition in experiment [5] (setting [7]) was 6%; in experiment [5] (setting [8]), -2%; in experiment [5] (at 50.0 µM), 88.5% (active); in experiment [6] (setting [7]) it was -2%; in experiment [6] (setting [8]), 3%; in experiment [6] (at 50.0 µM) it was 96.5% (active).
Regarding `O=c1cccccc1[O-].O=c1cccccc1[O-].O=c1cccccc1[O-].[Ce+3]`, the growth inhibition in experiment [1] (setting [7]) is 31%; in experiment [1] (setting [8]), 31%; in experiment [1] (at 50.0 µM) it was 90% (active); in experiment [2] (setting [7]) it was 20%; in experiment [2] (setting [8]), 20%; in experiment [2] (at 50.0 µM), 92% (active). Further, the growth inhibition in experiment [3] (setting [7]) is 13%; in experiment [3] (setting [8]), 13%; in experiment [3] (at 50.0 µM), 85% (active); in experiment [4] (setting [7]), 16%; in experiment [4] (setting [8]), 16%; in experiment [4] (at 50.0 µM), 90.4% (active). Also, the growth inhibition was 10% in experiment [5] (setting [7]); 10% in experiment [5] (setting [8]); 91.2% (active) in experiment [5] (at 50.0 µM); 26% in experiment [6] (setting [7]); 26% in experiment [6] (setting [8]); 88.5% (active) in experiment [6] (at 50.0 µM).
With `CCc1cccc(C)c1N1C(=O)C(=O)C(c2nc3ccccc3o2)/C(=N\NS(=O)(=O)c2ccc(C)cc2)C1=O` (configuration not stated), the growth inhibition is 7% in experiment [1] (setting [7]); 0% in experiment [1] (setting [8]); -6.6% in experiment [1] (at 50.0 µM); 15% in experiment [2] (setting [7]); 34% in experiment [2] (setting [8]); 14.2% in experiment [2] (at 50.0 µM). Besides, the growth inhibition in experiment [3] (setting [7]) is 6%; in experiment [3] (setting [8]), 2%; in experiment [3] (at 50.0 µM), 4.4%; in experiment [4] (setting [7]), 8%; in experiment [4] (setting [8]), -2%; in experiment [4] (at 50.0 µM), 36%. The growth inhibition is 8% in experiment [5] (setting [7]); 14% in experiment [5] (setting [8]); 6.6% in experiment [5] (at 50.0 µM); 5% in experiment [6] (setting [7]); 15% in experiment [6] (setting [8]); 0.25% in experiment [6] (at 50.0 µM).

(Values after PubChem BioAssay (NCI).)
